SMN2 splice enh: increases expression of the SMN2 splice variant | HEK293 SMN2-luciferase splicing reporter, luminescence, 30-36 h | Potency, µM (top dose mostly 46.1 µM), inactives show top-dose activity change, positive = activation, hits mostly activators | 210,000 compounds, 2.8% hits | AID 1458; also: % of control where 0% means no effect; nearly all actives have a fitted effect of over 55% in size
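qHTS luciferase splicing reporter: luminescence rises when SMN2 exon 7 is included in transfected HEK293 cells. Compound exposure lasted 30-36 h at 37C, with 4.5 mM final sodium butyrate as control, followed by a ONE-Glo read.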
NPC1 prom act: NPC1 promoter activation; Huh7 NPC1 promoter luciferase reporter, 24 h; AID 485313; 320,000 compounds, 2.4% hits; Potency, µM (top dose mostly 9.22 µM), for the others: top-dose activation, most hits filed as activators; also: % of control where 0% means no effect; nearly all actives have a fitted effect of over 60% in size
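Luminescence from an NPC1 promoter-driven luciferase reporter in stably transfected Huh7 cells was measured after 24 h compound treatment at 37 °C, followed by 10 min ambient incubation with luciferase detection reagent.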
ELG1 genotoxic: inducers of genotoxicity in HEK293T ELG1-luciferase cells. HEK293T ELG1-luciferase reporter, luminescence, 16 h. Potency, µM (titrated, usually from 46 µM), for the others: top-dose activity change, positive = activation, actives largely listed as activators. 330,000 compounds, 1.3% hits. AID 504466; also: % of control where 0% means no effect; nearly all actives have a fitted effect of over 60% in size
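HEK293T cells expressing luciferase-tagged ELG1 were treated with compound or DMSO for 16 hr at 37°C. Luciferase activity was then read after 30 min with ONE-Glo at room temperature; rising signal flags genetic stress.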
Rab9 promoter act: activates the Rab9 promoter; Huh7 Rab9 promoter-luciferase reporter, luminescence, 24 h; 320,000 compounds, 2.8% hits; AID 485297; Potency, µM (series often up to 9.22 µM), inactives show at the top dose activation, negative = inhibition, hits mostly activators; also: % of control where 0% means no effect; nearly all actives have a fitted effect of over 60% in size
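Luminescence from Amplite-detected luciferase (10 minutes, ambient) reports Rab9 promoter activation. Before that, stable Rab9-luciferase Huh7 cells (1500/well, reduced-serum OP-MEM I plus 10% FBS) were exposed to compound for 24 hours at 37C.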
FLuc modulator: counter-screen for miR-21 project: firefly luciferase inhibitors or activators. Potency, µM (doses to about 57.5 µM), inactives show at the top dose activity change, negative = inhibition, usual class: inhibitors. AID 588342. purified FLuc, Km substrates, luminescence inhibition. P08659. 360,000 compounds, 6.9% hits;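 also: plate controls were vehicle for no effect and reference inhibitor for full effect; nearly all actives have a fitted effect of over 55% in size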
Target sequence (P08659 whole entry, looked up): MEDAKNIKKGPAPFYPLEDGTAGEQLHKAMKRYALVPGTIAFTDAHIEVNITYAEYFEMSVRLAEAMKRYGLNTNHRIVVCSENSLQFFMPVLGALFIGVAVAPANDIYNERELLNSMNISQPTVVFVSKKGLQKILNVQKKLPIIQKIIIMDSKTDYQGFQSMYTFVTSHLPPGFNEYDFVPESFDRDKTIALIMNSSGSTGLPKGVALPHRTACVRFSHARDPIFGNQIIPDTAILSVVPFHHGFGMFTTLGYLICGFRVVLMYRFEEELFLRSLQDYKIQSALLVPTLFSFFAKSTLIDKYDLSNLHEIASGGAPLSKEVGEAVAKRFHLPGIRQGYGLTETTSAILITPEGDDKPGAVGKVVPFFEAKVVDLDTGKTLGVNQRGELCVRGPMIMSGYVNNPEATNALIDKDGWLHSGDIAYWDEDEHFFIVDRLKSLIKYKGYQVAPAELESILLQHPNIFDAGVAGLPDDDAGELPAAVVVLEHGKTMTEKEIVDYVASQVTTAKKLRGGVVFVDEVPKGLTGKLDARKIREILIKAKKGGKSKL
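Biochemical qHTS of compounds, final roughly 60 µM downward over six points, against 10 nM purified firefly luciferase using Km concentrations of substrates (10 uM D-luciferin, 10 uM ATP) in Tris acetate pH 7.5 buffer; luminescence output.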
Numbers without * were called inactive; ! = not active in a repeat; [ ] = another dose, or the depositor's remark. Hits are enriched below; roughly 7.4% of the tested compounds scored in any of these assays. Calls follow the shape of the dose curve; as a rule, active = well fitted curve in the direction sought with a large enough effect; inconclusive = small, poorly fitted or top-dose-only effect, or another doubt; inactive = no such curve, though single readings can be large; an effect the other way counts as inactive or inconclusive. Potency is read from the fitted curve at half-maximal effect.

Screening COc1ccc(Nc2nc(-c3ccc(OC)cc3)cs2)cc1 returned SMN2 splice enh inconclusive, NPC1 prom act 3.16µM*, ELG1 genotoxic inconclusive, Rab9 promoter act 1.58µM* and FLuc modulator inconclusive.
`COc1ccc2c(c1O)C(=O)c1ccccc1C2=O` gave NPC1 prom act inconclusive, ELG1 genotoxic 13.5%, Rab9 promoter act inconclusive and FLuc modulator inconclusive.
For O=c1oc(/C=C/c2ccco2)nc2sc3c(c12)CCC3 the results were SMN2 splice enh 15.0%, NPC1 prom act 17.8%, ELG1 genotoxic 0.3%, Rab9 promoter act 16.3% and FLuc modulator 0.953µM*.
CCOc1cc(/C=N/NC(=O)c2ccc3c(c2)OCCO3)cc(Br)c1O was read as NPC1 prom act 8.8%, ELG1 genotoxic 10.4%, Rab9 promoter act 12.6% and FLuc modulator 21.3µM*.
Screening COCC(C)n1c(C)cc(C(=O)CSc2ccc(NC(C)=O)cc2)c1C (centres undefined) returned SMN2 splice enh -40.1%, NPC1 prom act inconclusive, ELG1 genotoxic 7.94µM*, Rab9 promoter act inconclusive and FLuc modulator -18.9%.
`CN(C(=O)c1ccccc1C(=O)OCC(=O)c1ccccc1)c1ccccc1` gave NPC1 prom act -2.3%, ELG1 genotoxic 1.2%, Rab9 promoter act -7.8% and FLuc modulator inconclusive.
For O=C(NCCCc1ccccc1)c1ccc(F)cc1 the results were NPC1 prom act inconclusive, ELG1 genotoxic inconclusive, Rab9 promoter act 1.78µM* and FLuc modulator 23.9µM*.
Screening COc1ccc(C(=O)Nc2cccc(N(C)S(C)(=O)=O)c2)cc1OC returned SMN2 splice enh 12.6µM*, NPC1 prom act inconclusive, ELG1 genotoxic 16.4µM*, Rab9 promoter act inconclusive and FLuc modulator 16.9µM*.
c1ccc(OCCSc2nc3ccccc3o2)cc1 was read as SMN2 splice enh -9.5%, NPC1 prom act 19.0%, ELG1 genotoxic 14.3%, Rab9 promoter act 20.6% and FLuc modulator 21.3µM*.
For COc1ccc(CCNC(=O)Cc2c(C)c3c(cc(C)c4c(C)c(C)oc43)oc2=O)cc1 the results were SMN2 splice enh 5.0% and FLuc modulator 0.8%.
O=[N+]([O-])c1cccnc1N1CCN(c2ccc(F)cc2)CC1 was read as SMN2 splice enh -8.8%, NPC1 prom act 0.4%, ELG1 genotoxic -1.4%, Rab9 promoter act 1.0% and FLuc modulator -2.1%.
Screening COC(=O)c1ccc(C(=O)OC)c(NC(=O)Nc2ccc3c(c2)OCO3)c1 returned SMN2 splice enh inconclusive, NPC1 prom act inconclusive, ELG1 genotoxic 14.6µM*, Rab9 promoter act inconclusive and FLuc modulator 21.3µM*.
CCOC(=O)c1sc(NC(=S)NC(=O)C2CC2)cc1C was read as NPC1 prom act -0.1%, ELG1 genotoxic inconclusive, Rab9 promoter act -5.0% and FLuc modulator 1.6%.
`CC(=O)Nc1nnc(-c2ccc3c(c2)CCCC3)o1` gave SMN2 splice enh inconclusive, NPC1 prom act inconclusive, ELG1 genotoxic inconclusive, Rab9 promoter act 3.98µM* and FLuc modulator 12µM*.
`c1ccc(Cn2ccnc2-c2ccco2)cc1` gave SMN2 splice enh 14.7%, NPC1 prom act 13.9%, ELG1 genotoxic inconclusive, Rab9 promoter act 9.7% and FLuc modulator 21.3µM*.
O=C(NCc1cccnc1)Nc1cccc(Cl)c1 was read as NPC1 prom act 11.2%, ELG1 genotoxic 7.8%, Rab9 promoter act 15.2% and FLuc modulator -2.1%.
Screening Cc1[nH]c2ccccc2c1N=Nc1ccccc1C(=O)O returned SMN2 splice enh 3.0%, NPC1 prom act 11.7%, ELG1 genotoxic 1.8%, Rab9 promoter act 11.5% and FLuc modulator inconclusive.
O=C(c1cnn(-c2ccccc2)c1)c1ccccc1O was read as SMN2 splice enh inconclusive, NPC1 prom act inconclusive, ELG1 genotoxic inconclusive, Rab9 promoter act 3.16µM* and FLuc modulator 2.39µM*.
Screening Cc1nn(C)c2c1c(C(F)(F)F)cc(=O)n2CC(=O)N1CCCCC1C (centres undefined) returned FLuc modulator -1.4%.
`COc1cccc(-c2nnc(SCc3nc4ccccc4s3)n2C)c1` gave SMN2 splice enh 2.2%, NPC1 prom act 9.2%, ELG1 genotoxic 15.3%, Rab9 promoter act -0.5% and FLuc modulator inconclusive.
For N/C(=N\OC(=O)c1ccc(Br)o1)c1ccccn1 the results were SMN2 splice enh 12.6µM*, NPC1 prom act 0.562µM*, ELG1 genotoxic inconclusive, Rab9 promoter act 2.24µM* and FLuc modulator 2.69µM*.
For C/C(=N/NC(=O)c1ccncc1)c1ccc(NC(=O)c2ccccc2)cc1 the results were NPC1 prom act -4.0%, ELG1 genotoxic 1.5%, Rab9 promoter act -0.1% and FLuc modulator 21.3µM*.
For c1ccc(C(c2ccccc2)c2nc(-c3cccnc3)no2)cc1 the results were NPC1 prom act -6.8%, ELG1 genotoxic 1.6%, Rab9 promoter act 0.4% and FLuc modulator 0.1%.
`Oc1cccc(/C=N/Nc2ncnc3c2ncn3Cc2ccccc2)c1` gave SMN2 splice enh 3.4%, NPC1 prom act 9.2%, ELG1 genotoxic 16.2%, Rab9 promoter act 17.0% and FLuc modulator 13.5µM*.
`N#Cc1c(NC(=O)/C=C/c2ccco2)sc2c1CCCC2` gave SMN2 splice enh 3.55µM*, NPC1 prom act inconclusive, ELG1 genotoxic 2.91µM*, Rab9 promoter act inconclusive and FLuc modulator 4.78µM*.
O=S(=O)(Nc1nc2ccccc2s1)c1ccc(Cl)nc1 was read as NPC1 prom act -3.2%, ELG1 genotoxic 0.8%, Rab9 promoter act -1.1% and FLuc modulator -6.5%.
C/C(=N\Nc1ccc(Cl)c(C(=O)O)c1)c1cccc2ccccc12 was read as NPC1 prom act 3.8%, ELG1 genotoxic 26.8%, Rab9 promoter act 16.1% and FLuc modulator inconclusive.
Cc1ccc(SCCc2cc[n+](CC(=O)c3ccccc3)cc2)cc1 was read as NPC1 prom act 29.0%, ELG1 genotoxic inconclusive, Rab9 promoter act inconclusive and FLuc modulator 19µM*.
`CC1Cc2ccccc2N1C(=O)COc1ccc2c(c1)OCO2` (centres undefined) gave SMN2 splice enh inconclusive, NPC1 prom act 3.16µM*, ELG1 genotoxic inconclusive, Rab9 promoter act inconclusive and FLuc modulator 16.9µM*.
Screening CC(C)(O)C#Cc1ccc([C@@H]2C[C@H]3CN(c4ccccc4)C(=O)[C@]34CCCN24)s1 returned SMN2 splice enh inconclusive, NPC1 prom act -37.0%, ELG1 genotoxic -3.3%, Rab9 promoter act -32.2% and FLuc modulator 3.3%.
Screening O=C(Cn1c(=O)oc2ccccc21)NCc1ccc(Cl)cc1 returned FLuc modulator 2.0%.
`Cc1nn(-c2ccccc2)c(C)c1C(=O)OC(C)C(=O)NC1CCCCC1` (centres undefined) gave ELG1 genotoxic -0.5%.
`CC(C)Oc1ccc(CNC(=O)c2sc3ncccc3c2-n2cccc2)cc1` gave FLuc modulator -1.5%.
For CC(=O)Nc1ccc(N/C=C/C(=O)c2ccc(Cl)cc2)cc1 the results were NPC1 prom act inconclusive, ELG1 genotoxic 8.0%, Rab9 promoter act inconclusive and FLuc modulator -12.8%.

Compound activity as filed in PubChem BioAssay.
